The results in this text go back to PubChem BioAssay (EPA / NIEHS).

Values joined by “and” are separate entries in the source; they are usually repeats but may differ in a detail not shown here. Equal entries are not always repeated. Records with an inconclusive call do not appear. The source holds several records for some structures; these can differ, active in one and inactive in another. Active and inactive are the calls of the source. How the source made its calls: active means hit-call score of the fitted dose curve at least 0.9, where 1 is the maximum; inconclusive means response in the unintended direction; inactive means score below 0.9.

The target in the experiment is Retinoic acid receptor RXR-alpha (Homo sapiens) (UniProt P19793). In words: OT_NURR1_NURR1RXRa_0480: Odyssey Thera (OT) 8-hour HEK293T Protein Complementation Assay for Nurr1/retinoid X receptor (RXR) (AID 2283385). As to the method: OT_NURR1_NURR1RXRa_0480 is a cell-based assay that uses HEK293T, a human kidney cell line, with measurements taken at 8 hours after chemical dosing in a 384-well plate.OT_NURR1_NURR1RXRa_0480 is one of one assay component(s) measured or calculated from the OT_NURR1_NURR1RXRa_0480 assay. It is designed to make measurements of protein fragment complementation, a form of binding reporter, as detected with fluorescence intensity signals by Protein-fragment Complementation technology.Data from the assay component OT_NURR1_NURR1RXRa_0480 was analyzed into 1 assay endpoint. This assay endpoint, OT_NURR1_NURR1RXRa_0480, was analyzed in the positive analysis fitting direction relative to DMSO as the negative control and baseline of activity. Using a type of binding reporter, measures of receptor for gain-of-signal activity can be used to understand the binding at the pathway-level as they relate to the gene RXRA. Furthermore, this assay endpoint can be referred to as a primary readout, because the performed assay has only produced 1 assay endpoint. To generalize the intended target to other relatable targets, this assay endpoint is annotated to the nuclear receptor intended target family, where the subfamily is non-steroidal.
Chain of Retinoic acid receptor RXR-alpha (Homo sapiens) (P19793 whole entry, looked up, the tested form may be a part): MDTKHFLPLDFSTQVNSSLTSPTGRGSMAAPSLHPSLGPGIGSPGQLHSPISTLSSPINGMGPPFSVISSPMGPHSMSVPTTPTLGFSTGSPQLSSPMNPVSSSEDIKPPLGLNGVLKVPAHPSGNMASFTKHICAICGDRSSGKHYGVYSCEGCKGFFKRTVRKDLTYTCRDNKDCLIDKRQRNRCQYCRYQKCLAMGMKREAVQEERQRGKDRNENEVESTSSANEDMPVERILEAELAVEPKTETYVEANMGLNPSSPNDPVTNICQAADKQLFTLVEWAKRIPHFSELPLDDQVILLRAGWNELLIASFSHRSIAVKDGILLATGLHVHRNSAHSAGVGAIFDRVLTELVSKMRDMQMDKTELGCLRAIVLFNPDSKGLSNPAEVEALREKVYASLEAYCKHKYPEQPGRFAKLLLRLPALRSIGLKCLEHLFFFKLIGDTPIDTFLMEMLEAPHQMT
Protein-fragment complementation assay, or PCA, is a method for the identification and quantification of protein-protein interactions. In the PCA, the proteins of interest ("bait" and "prey") are each covalently linked to fragments of a third protein (e.g. DHFR, which acts as a "reporter"). Interaction between the bait and the prey proteins brings the fragments of the reporter protein in close proximity to allow them to form a functional reporter protein whose activity can be measured.
Take `O=S(=O)(O)C(F)(F)C(F)(F)C(F)(F)C(F)(F)C(F)(F)C(F)(F)C(F)(F)C(F)(F)F`: the compound was called inactive. The term AC50 denotes the midpoint of the concentration-response curve, whichever way the signal moves. For the compound `CCOCN(C(=O)CCl)c1c(C)cccc1CC`, the AC50 was 654 nM (active) and the outcome was inactive. For `O=[N+]([O-])/N=C1\NCCN1Cc1ccc(Cl)nc1`, the compound was called inactive. Same read-out and setting: with `CNC(=O)/C=C(\C)OP(=O)(OC)OC` the entry was “inactive”; with `CCN(CC)C(=O)SCc1ccc(Cl)cc1`, “inactive”. For `N#Cc1c(Cl)c(Cl)c(Cl)c(C#N)c1Cl`, the AC50 was 76.5 nM (active).

For the compound `CC[C@H](C)[C@H]1O[C@]2(C=C[C@@H]1C)C[C@@H]1C[C@@H](C/C=C(\C)[C@@H](O[C@H]3C[C@H](OC)[C@@H](O[C@H]4C[C@H](OC)[C@@H](O)[C@H](C)O4)[C@H](C)O3)[C@@H](C)/C=C/C=C3\CO[C@@H]4[C@H](O)C(C)=C[C@@H](C(=O)O1)[C@]34O)O2` (tested in a mixture with another compound), the AC50 is 7400 nM (active) and the compound was classed as inactive. For the compound `C#CCN1C(=O)COc2cc(F)c(N3C(=O)C4=C(CCCC4)C3=O)cc21`, the compound was called inactive. Same read-out and setting: with `CCCN(CCC)c1c([N+](=O)[O-])cc(C(F)(F)F)cc1[N+](=O)[O-]` the entry was “inactive”; with `CCC(C)(NC(=O)c1cc(Cl)c(C)c(Cl)c1)C(=O)CCl` (stereo not drawn), “inactive”. On the same count and under the same terms, for `CC(C)OC(=O)Nc1cccc(Cl)c1` the value was “inactive”; for `CNC(=O)CSP(=S)(OC)OC`, “inactive”. The same measure, in the same setting: with `O=C(NC(=O)c1c(F)cccc1F)Nc1ccc(OC(F)(F)C(F)OC(F)(F)F)c(Cl)c1` (stereo not drawn) the entry was “inactive”. In the case of `COP(=S)(OC)Oc1ccc(SC)c(C)c1`, the outcome was inactive. On the same count and under the same terms, with `ClC1C(Cl)C(Cl)C(Cl)C(Cl)C1Cl` (stereo not drawn) the entry was “inactive”; with `CC(C)(C)C(O)C(Oc1ccc(Cl)cc1)n1cncn1` (stereo not drawn), “inactive”; with `CCOC1Oc2ccc(OS(C)(=O)=O)cc2C1(C)C` (stereo not drawn), “inactive”. Still for that read-out and setting: with `COP(=S)(OC)Oc1ccc([N+](=O)[O-])cc1` the entry was “inactive”. Same read-out and setting: for `CCC(C)(C)C(=O)OC1=C(c2ccc(Cl)cc2Cl)C(=O)OC12CCCCC2` the value was “inactive”; for `O=C(O)C(F)(F)C(F)(F)C(F)(F)C(F)(F)C(F)(F)C(F)(F)C(F)(F)F`, “inactive”; for `CNC(=O)Oc1ccccc1OC(C)C`, “inactive”.

Take `OCCOc1ccccc1`: the call was inactive. `Oc1cc(Cl)ccc1Oc1ccc(Cl)cc1Cl`: the AC50 was 11.9 µM (active) and 11.6 µM (active). Turning to `COP(=O)(OC)OC=C(Cl)Cl`, the outcome was inactive. Same read-out and setting: with `CCc1ccc(C(=O)NN(C(=O)c2cc(C)cc(C)c2)C(C)(C)C)cc1` the entry was “inactive”; with `CC(C)N(C(=O)COc1nnc(C(F)(F)F)s1)c1ccc(F)cc1`, “inactive”. On the same count and under the same terms, with `O=C(O)CCCOc1ccc(Cl)cc1Cl` the entry was “inactive”; with `Clc1ccccc1-c1nnc(-c2ccccc2Cl)nn1`, “inactive”. On the same count and under the same terms, for `CC1(C)C(C=C(Cl)Cl)C1C(=O)OC(C#N)c1ccc(F)c(Oc2ccccc2)c1` (stereo not drawn) the value was “inactive”.

With `O=[N+]([O-])c1c(Cl)c(Cl)c(Cl)c(Cl)c1Cl`, the compound was called inactive. On the same count and under the same terms, with `N#CN` the entry was “inactive”. Consider `CCC(C)Nc1c([N+](=O)[O-])cc(C(C)(C)C)cc1[N+](=O)[O-]` (stereo not drawn), for which the AC50 was 84.6 µM (active) and 73.7 µM (active). Regarding `Oc1ccc(Cl)cc1Cc1ccccc1`, the compound was classed as inactive. On the same count and under the same terms, with `Cc1[nH]c(=O)n(C(C)(C)C)c(=O)c1Cl` the entry was “inactive”. The same measure, in the same setting: with `O=C(O)COc1ccc(Cl)cc1Cl` the entry was “inactive”. With `CCCN(CCOc1c(Cl)cc(Cl)cc1Cl)C(=O)n1ccnc1`, the AC50 was 11900 nM (active).
